Source: PubChem
APEX1 inh: APE1 (human) endonuclease inhibition; recombinant APE1, TAMRA/BHQ-2 abasic DNA cleavage fluorescence; P27695; Potency, µM (doses to about 65.8 µM), inactives show at the highest dose activity change, negative = inhibition, hits mostly inhibitors; actives 0.35% (n = 350,000);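 further: plate controls were vehicle for no effect and reference inhibitor for full effect; nearly all actives have a fitted effect of over 55% in size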
Target sequence (P27695 whole entry, looked up): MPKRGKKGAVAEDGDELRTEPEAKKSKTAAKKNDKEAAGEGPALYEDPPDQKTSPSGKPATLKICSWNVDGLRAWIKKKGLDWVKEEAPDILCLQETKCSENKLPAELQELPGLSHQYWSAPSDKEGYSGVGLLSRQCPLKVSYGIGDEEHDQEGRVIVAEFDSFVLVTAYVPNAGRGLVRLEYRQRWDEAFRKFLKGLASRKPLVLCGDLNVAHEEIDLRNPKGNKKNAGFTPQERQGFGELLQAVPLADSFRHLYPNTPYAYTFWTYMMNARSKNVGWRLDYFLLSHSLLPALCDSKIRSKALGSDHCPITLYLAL
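Incision of a quenched TAMRA/BHQ-2 THF abasic-site duplex (50 nM) by 0.75 nM APE1, after 15 min compound preincubation, measured as fluorescence increase over three 60 s reads. Values normalized to buffer, DMSO and NSC13755 control wells.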
KDM4E inh: blocks human JMJD2E demethylase activity. B2RXH2. JMJD2E catalytic domain, FDH-coupled NADH fluorescence (FDH is formaldehyde dehydrogenase). Potency, µM (titrated, usually from 57.1 µM), for inactives: at the top dose activity change, negative = inhibition, hits mostly inhibitors. actives 1.6% (n = 230,000); active means well fitted inhibition curve with a large enough effect, not every such curve was filed as active; inconclusive means small, poorly fitted or top-dose-only effect, or another doubt; inactive means no such curve, though single readings can be large or run the other way;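 further: 0% = wells with enzyme and -100% = buffer wells without enzyme; nearly all actives have a fitted effect of over 50% in size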
Target sequence (B2RXH2 1-337 limits assumed): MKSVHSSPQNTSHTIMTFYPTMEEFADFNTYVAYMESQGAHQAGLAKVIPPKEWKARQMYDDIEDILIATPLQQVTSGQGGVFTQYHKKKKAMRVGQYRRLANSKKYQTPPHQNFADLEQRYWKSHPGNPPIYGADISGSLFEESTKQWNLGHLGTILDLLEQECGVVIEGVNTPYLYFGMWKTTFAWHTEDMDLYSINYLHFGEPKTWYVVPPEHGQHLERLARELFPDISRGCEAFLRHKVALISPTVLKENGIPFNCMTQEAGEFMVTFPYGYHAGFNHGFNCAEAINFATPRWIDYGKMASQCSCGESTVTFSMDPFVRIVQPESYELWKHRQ
RECQ1 helicase: RECQ1 (human) helicase inhibition; P46063; RECQ1 DNA unwinding, red fluorescence kinetic read; Potency, µM (top dose mostly 57.3 µM), for inactives: top-dose activity, negative = inhibition, hits mostly inhibitors; actives 0.54% (n = 240,000); AID 2549;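 further: plate controls were vehicle for no effect and no enzyme for full effect; nearly all actives have a fitted effect of over 30% in size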
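RECQ1T1 50 nM; forked duplex (20 bp + 30-nt ss tails) 200 nM, ATP 2 mM final; pH 8.0, 2 mM MgCl2, 2.5 ug/ml poly(dI-dC); 15 min compound preincubation; discontinuous kinetic read over 2 h at RT.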
L3MBTL1 inh: blocks human L3MBTL1 | AID 485360 | Q9Y468 | AlphaScreen L3MBTL1–H3K9me1 peptide binding | actives 0.66% (n = 230,000) | Potency, µM (doses to about 57.1 µM), for inactives: at the top dose activity, negative = inhibition, usual class: inhibitors; further: nearly all actives have a fitted effect of over 60% in size
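Displacement of a biotinylated histone H3(1-15) peptide monomethylated at Lys9 (75 nM) from L3MBTL1 (50 nM) was measured by AlphaScreen after a 30 min room-temperature compound incubation; cefsulodin titration served as intraplate control.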
TDP1 inh: inhibitors of human tyrosyl-DNA phosphodiesterase TDP1; Q9NUW8; recombinant TDP1, AlphaScreen DNA substrate cleavage; Potency, µM (top dose mostly 130 µM), inactives show at the top dose activity change, negative = inhibition, hits mostly inhibitors; actives 0.28% (n = 350,000); AID 485290; further: nearly all actives have a fitted effect of over 40% in size
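Signal: AlphaScreen proximity between streptavidin donor and anti-FITC acceptor beads on intact substrate. Reaction: Tdp1 1 nM, substrate 15 nM final, 5 min RT after 15 min compound preincubation.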
BLM inh: inhibitors of human Bloom syndrome helicase BLM. recombinant BLM DNA unwinding, fluorescence dequenching. actives 0.2% (n = 350,000). AID 2528. Potency, µM (top dose mostly 56.1 µM), inactives show at the top dose activity change, negative = inhibition, most hits filed as inhibitors. P54132;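 further: plate controls were vehicle for no effect and no enzyme for full effect; nearly all actives have a fitted effect of over 35% in size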
Active calls of the source: *; i = inactive; ? = inconclusive; / = no result shown; ! = not confirmed by another sample; [ ] = dose if it differs, or a comment. The sample as a whole holds a higher share of hits than the screen did. Unless noted, the call rests on the fitted dose curve; in most records, active means well fitted curve in the direction sought with a large enough effect; inconclusive means small, poorly fitted or top-dose-only effect, or another doubt; inactive means no such curve, though single readings can be large; an effect the other way counts as inactive or inconclusive. Unless noted, on the % scale 0 is the no-effect control and ±100 the full control effect; potency means the concentration at half of the fitted maximal effect.

SMILES | APEX1 inh | KDM4E inh | RECQ1 helicase | L3MBTL1 inh | TDP1 inh | BLM inh
C[C@H](N)Cc1cnc[nH]1 | 1% | -13% | 12% | / | 9% | 2%
COc1ccc2c(c1)c(C(=O)O)c(C)n2CC(C)C | -4% | -13% | i | / | 4% | -1%
C=C1CC[C@H](O)C/C1=C/C=C1\CCC[C@]2(C)[C@H]1CC[C@H]2[C@@H](C)CCCC(C)C | -1%[21 µM] | 2%[25.5 µM] | -1%[25.9 µM] | / | 17%[21 µM] | 5%[21.4 µM]
Cc1nc2c(=O)n(C)c(=O)nc-2n(C)n1 | -1% | 2% | i | 0.11µM* | 6% | 0.79µM*
C=C(C)C1Cc2c(ccc3c2OC2COc4cc(OC)c(OC)cc4C2C3=O)O1 (stereo not given) | -3% | ? | -18% | / | 14% | -13%
Cc1ccccc1CN1CCN(c2ccc(Cl)cc2)CC1 | 3% | 22µM* | 2% | 13% | 0% | -2%
CSc1ncc(/C=C2/C(=O)NC(=O)N(C)C2=O)cn1 | -4% | 25µM* | ? | -1% | -3% | -1%
COc1ccc(/C=C2/C(=O)NC(=O)N(Cc3ccco3)C2=O)cc1 | 13% | -2% | -15% | 8.9µM* | -6% | 0%
CC[C@H](CC[C@@H](C)C1CC[C@H]2[C@@H]3CC=C4C[C@@H](O)CC[C@]4(C)[C@H]3CC[C@]12C)C(C)C (stereo not given in full) | -3% | 15% | -4% | / | 9%[56.1 µM] | 3%
CCOC(=O)c1c(NS(=O)(=O)c2ccccc2)n(CCCOC)c2nc3ccccc3nc12 | ? | ? | -2% | 5% | -4% | 5.6µM*
C(CCOCC1CO1)COCC1CO1 (stereo not given) | 2% | / | 7% | / | 14% | /
O=[N+]([O-])c1cc(O)c(O)c([N+](=O)[O-])c1 | ? | 10µM* | ? | -7% | 7% | -8%
CN1C(=O)C(=Cc2ccccc2OCc2ccc(Cl)cc2)C(=O)N(C)C1=O | 1% | 20µM* | -2% | 1% | / | -1%
CCOP(=S)(OCC)Oc1ccc([N+](=O)[O-])cc1 | -3% | / | -9% | / | 1% | /
CC1=C(C(=O)O)N2C(=O)[C@@H](NC(=O)CCCC(=O)O)[C@H]2SC1 | -1% | -3% | -15% | 14% | -4% | -2%
Nc1ccc([As](=O)(O)O)cc1 | -1% | 13µM* | 12% | 8% | -10% | -2%
Cc1cc(C)cc(C(=O)OC2C[C@H]3CC[C@@H](C2)N3C)c1 (stereo not given in full) | 4% | 11% | 0% | / | 10%[56.1 µM] | -9%
O=C(O)CC1OCC=C2CN3CCC45c6ccccc6NC4C1C2CC35 (stereo not given) | -2% | -10% | -1% | / | / | -2%
COC(C)(C)CCCC(C)C/C=C/C(C)=C/C(=O)OC(C)C (stereo not given) | -7% | 1% | 9% | 1% | 16µM*! | 1%
Cc1cccc(N2C(=O)NC(=O)/C(=C\C=C\c3ccco3)C2=O)c1 | ? | -12% | 22µM* | ? | -4% | -21%
Cc1cccc(N2C(=O)NC(=O)/C(=C/c3ccc([N+](=O)[O-])o3)C2=O)c1 | ? | -2% | 1% | 6.3µM* | / | -8%
CC(=O)N1CCN(Cc2ccc(Cl)nc2)CC1 | -9% | / | / | / | / | -1%
CC(Cc1ccc(C(C)(C)C)cc1)CN1CCCCC1 (stereo not given) | 1% | / | -2% | / | 3% | 0%
COC1CCCCC1NCCc1ccccc1 (stereo not given) | 7% | 16µM* | -9% | -6% | 8% | -2%
CC[C@@H]1C(=O)OC[C@@H]1Cc1cncn1C | 3% | 25µM*! | -3% | -10% | 8% | 0%
SMILES | APEX1 inh | KDM4E inh | RECQ1 helicase | L3MBTL1 inh | TDP1 inh | BLM inh
C[C@]12CC[C@H]3[C@@H](CC[C@@]45O[C@@H]4C(=O)C(C#N)C[C@]35C)[C@@H]1CC[C@@H]2O (stereo not given in full) | / | / | / | / | / | 4%
COC(=O)[C@@H]1[C@H]2CC[C@@H](C[C@H]1OC(=O)c1ccccc1)N2C | -3% | / | / | / | / | /
CCn1nc(-c2ccccc2)nc2c(=O)n(C)c(=O)nc1-2 | ? | 28µM* | -25% | 0.71µM* | 5% | 1.4µM*
N#Cc1c(/N=C/c2c(O)n(Cc3ccco3)c(=O)[nH]c2=O)sc2c1CCCC2 | ? | ? | ? | 14µM* | ? | 1%
Clc1ccc(C(c2ccc(Cl)cc2)C(Cl)Cl)cc1 | 2% | / | -10% | / | / | /
O=C(O)CC1OCC=C2CN3CCC45C6=CC(=O)C(=O)C([N+](=O)[O-])=C6NC4C1C2CC35 (stereo not given) | -4% | 0.063µM* | ? | 25µM* | -1% | ?
CCCCCOC(=O)c1ccccc1C(=O)OCCCCC | 3% | / | -8% | / | 6% | /
CN1/C(=C\C=C\C2=[N+](C)c3ccc4ccccc4c3C2(C)C)C(C)(C)c2ccccc21 | 28µM* | -1% | 28µM* | 16µM* | 12% | 32µM*
CC[C@@H]1C(=O)OC[C@@H]1Cc1cncn1C | 5% | / | / | -2% | / | /
Cc1ccc(OCCOc2cccc(C=C3C(=O)NC(=O)NC3=O)c2)c(C)c1 | 41% | / | / | 26% | 79µM* | -6%
CO/N=C(/C(=O)NC1C(=O)N2C(C(=O)O)=C(CSc3nc(=O)c(O)nn3C)CSC12)c1csc(N)n1 (stereo not given) | ? | -17% | -3% | / | 7.1µM* | -5%
O=C1NC(=O)N(c2ccccc2)C(=O)/C1=C/C=C/c1ccco1 | ? | -12% | ? | / | / | 0%
Cc1ccc2c(c1)C1(CCN(CCc3nc(-c4ccccc4)oc3C)CC1)OC(=O)N2 | -2% | / | -2% | / | 20% | 13%
COc1ccc(CN2C(=O)NC(=O)/C(=C/c3ccc([N+](=O)[O-])o3)C2=O)cc1 | ? | -13% | 10µM* | / | 0% | ?
O=[N+]([O-])c1cccc(CN2CCN(Cc3ccc(Cl)cc3)CC2)c1 | 3% | 28µM* | i | -20% | -3% | 1%
O=C1NC(=O)N(c2ccc(Cl)cc2)C(=O)/C1=C\c1ccc(Sc2nc3ccccc3[nH]2)o1 | ? | -11% | 25µM* | ? | -4% | -15%
Oc1c(Cl)cccc1Cl | 4% | / | 10% | / | 3% | /
[Cl-].[Cl-].[Hg+2] | / | / | -9% | / | 35µM* | -7%
Cc1ccc(OCCn2cccc2/C=C2/C(=O)NC(=O)N(Cc3ccco3)C2=O)cc1 | -10% | -3% | ? | / | 3% | -21%
O=C1NC(=O)C(=Cc2cccc(OCCOc3ccccc3)c2)C(=O)N1 | 9% | / | / | / | / | -1%
[Cl][In]([Cl])[Cl] | 0% | / | -6% | / | 0.5µM* | -3%
